Measurements reported in the antibiotic and cytotoxicity screens of Wong et al. (2023).
The whole screen tested about 39,000 compounds, of which about 1,500 (3.8%) were called active. The entries come from a sample that favours actives as a whole.

system: HSkMC (human skeletal muscle cells); assay: cytotoxicity call (relative viability < 0.9); conditions: 10 µM

Compound | cytotoxicity call
COc1ccc(S(=O)(=O)Nc2ccc3c(c2)C(=O)N([C@@H](C)CO)C[C@@H](C)[C@@H](CN(C)Cc2ccccc2)OCCCC[C@H](C)O3)cc1 | inactive
C[C@@H]1CN([C@@H](C)CO)C(=O)Cc2cc(NS(=O)(=O)c3ccccc3)ccc2O[C@H]1CN(C)Cc1ccc(-c2ccccc2)cc1 | inactive
Cc1noc(C)c1NC(=O)Nc1cccc2c1O[C@@H](CN(C)Cc1ccc(Oc3ccccc3)cc1)[C@@H](C)CN([C@@H](C)CO)C2=O | inactive
C[C@@H]1CCCCO[C@@H](CN(C)Cc2ccncc2)[C@@H](C)CN([C@H](C)CO)C(=O)c2cc(NC(=O)Nc3ccc(C(F)(F)F)cc3)ccc2O1 | inactive
CC(C)(Sc1cc(C(C)(C)C)c(O)c(C(C)(C)C)c1)Sc1cc(C(C)(C)C)c(O)c(C(C)(C)C)c1 [listing 2 of 2 here] | inactive
CO[C@@H]1CN(C)C(=O)c2cc(NS(=O)(=O)c3ccccc3)ccc2OC[C@@H](C)N(C(=O)NC(C)C)C[C@H]1C | inactive
Nc1nc(=O)c2[nH]c(=O)cnc2[nH]1 | inactive
OCc1ccc2c(c1)OCCO2 | inactive
COc1ccc([Si](C)(C)[C@@H]2[C@@H](CCn3cc([C@H](O)c4ccccc4)nn3)O[C@]3(C(=O)N(Cc4cccc(N5CCOC5=O)c4)c4ccccc43)[C@H]2C)cc1 | inactive
CCCCCCCCCCCCCCCC(=O)OC[C@H](NC(=O)C(Cl)Cl)[C@H](O)c1ccc([N+](=O)[O-])cc1 | inactive
O=C1CN(S(=O)(=O)Cc2ccccc2)C[C@H]2[C@@H](c3ccc(C#Cc4cccc(F)c4)cc3)[C@H](CO)N12 | inactive
C=CC[C@H](CC(=O)N(CCO)Cc1ccccc1)C(=O)N[C@H](COC(=O)[C@H](CC=C)CC(=O)OC(C)(C)C)Cc1c[nH]c2ccccc12 | inactive
CN1C(=O)c2cc(NC(=O)Nc3ccccc3F)ccc2OC[C@@H]2O[C@H](CC(=O)NCc3ccc(-c4ccccc4)cc3)CC[C@H]21 | inactive
Cn1cc(C(F)(F)F)ccc1=S | inactive
COc1ccc2c3c([nH]c2c1)[C@@H](CO)N(C[C@]13CCN(CC1)C(=O)Nc1cccc(c1)F)C(=O)c1ccc(cc1)F | inactive
C[C@H](CO)N1C[C@H](C)[C@@H](CN(C)S(C)(=O)=O)Oc2ccc(NC(=O)Nc3ccc(F)cc3)cc2C1=O | inactive
COc1ccc2c3c([nH]c2c1)[C@H](CO)N(C[C@]13CCN(CC1)C(=O)Nc1ccc(cc1)F)C(=O)c1ccc(cc1)F | inactive
C[C@H]1CCCCO[C@H](CN(C)Cc2ccncc2)[C@@H](C)CN([C@@H](C)CO)C(=O)c2cc(NC(=O)c3ccccc3)ccc2O1 | inactive
C[C@H](CO)N1C[C@H](C)[C@@H](CN(C)S(=O)(=O)c2cn(C)cn2)OCc2cn(nn2)CCCC1=O | inactive
C=CC[C@H](CC(=O)N[C@@H](CO)Cc1ccccc1)C(=O)N[C@@H](COC(=O)[C@@H](CC=C)Cc1ccc(F)cc1)Cc1c[nH]c2ccccc12 | inactive
C[C@@H]1CCCCO[C@H](CN(C)Cc2ccc(C(F)(F)F)cc2)[C@H](C)CN([C@@H](C)CO)C(=O)c2cc(NS(=O)(=O)c3ccc(Cl)cc3)ccc2O1 | active
C[C@@H]1CCCCO[C@@H](CN(C)Cc2ccc(C(F)(F)F)cc2)[C@H](C)CN([C@H](C)CO)C(=O)c2cc(NC(=O)Nc3ccc(C(F)(F)F)cc3)ccc2O1 | inactive
CN1CCN(C(=O)C[C@H]2CC[C@@H]3[C@H](COC[C@@H](O)CN3S(=O)(=O)c3cccc(F)c3)O2)CC1 | inactive
Cc1ccc(S(=O)(=O)Nc2cccc3c2O[C@@H](CN(C)S(=O)(=O)c2cccs2)[C@@H](C)CN([C@H](C)CO)C3=O)cc1 | inactive

Compound | cytotoxicity call
C[C@@H]1CN([C@@H](C)CO)C(=O)c2cc(NC(=O)Cc3ccccc3)ccc2O[C@@H]1CN(C)C(=O)Nc1ccc(C(F)(F)F)cc1 | inactive
C[C@@H]1CCCCO[C@H](CN(C)Cc2ccc(C(=O)O)cc2)[C@H](C)CN([C@H](C)CO)C(=O)c2cc(NC(=O)Nc3cccc4ccccc34)ccc2O1 | inactive
C[C@H](CO)N1C[C@H](C)[C@@H](CN(C)C(=O)Nc2ccc(C(F)(F)F)cc2)Oc2c(NC(=O)Nc3ccc(C(F)(F)F)cc3)cccc2C1=O | active
COc1ccc(CN(C)C[C@@H]2OCCCC[C@@H](C)Oc3ccc(NC(=O)Nc4ccccc4)cc3C(=O)N([C@@H](C)CO)C[C@@H]2C)cc1 | inactive
C[C@@H]1CCCCO[C@@H](CN(C)S(=O)(=O)c2cccs2)[C@@H](C)CN([C@H](C)CO)C(=O)c2cc(NC(=O)Nc3ccc4c(c3)OCO4)ccc2O1 | inactive
CS(=O)(=O)N1CC[C@]2(COCc3cnc(N4CCOCC4)nc32)C1 | inactive
CCOC(=O)N1CCN(C(=O)C2CCN(S(=O)(=O)N(CC)CC)CC2)CC1 | inactive
C[C@@H]1CN([C@@H](C)CO)C(=O)c2c(c3ccccc3n2C)-c2ccccc2CO[C@@H]1CN(C)C(=O)[C@H](C)c1ccccc1 | inactive
C[C@H](CO)N1C[C@H](C)[C@H](CN(C)Cc2ccncc2)OCCCC[C@H](C)Oc2ccc(NC(=O)NC3CCCCC3)cc2C1=O | inactive
C[C@@H]1CN([C@@H](C)CO)C(=O)c2cc(NS(=O)(=O)c3ccc(Cl)cc3)ccc2O[C@H]1CN(C)Cc1ccc(Cl)c(Cl)c1 | active
O=C1c2c(O)ccc(O)c2C(=O)c2c(NCCNCCO)ccc(NCCNCCO)c21 | active
C[C@H]1CN([C@@H](C)CO)S(=O)(=O)c2ccc(C#Cc3ccncc3)cc2O[C@H]1CN(C)C(=O)Nc1ccc2c(c1)OCO2 | inactive
C[C@H]1CN([C@@H](C)CO)C(=O)c2cc(NC(=O)Nc3ccc(C(F)(F)F)cc3)ccc2O[C@@H]1CN(C)CC1CCCCC1 | inactive
COCC(=O)Nc1ccc2c(c1)C(=O)N(C)C[C@@H](OC)[C@@H](C)CN(Cc1ccccc1OC)[C@@H](C)CO2 | inactive
CC(C)NC(=O)Nc1ccc2c(c1)C(=O)N([C@H](C)CO)C[C@@H](C)[C@@H](CN(C)Cc1ccc(Oc3ccccc3)cc1)O2 | inactive
C[C@@H]1CN([C@@H](C)CO)C(=O)c2cc(NC(=O)C3CC3)ccc2O[C@H]1CN(C)S(=O)(=O)c1ccc(F)cc1 | inactive
Cc1ccc(C(=O)Nc2ccc(S(=O)(=O)O)c3cc(S(=O)(=O)O)cc(S(=O)(=O)O)c23)cc1NC(=O)c1cccc(NC(=O)Nc2cccc(C(=O)Nc3cc(C(=O)Nc4ccc(S(=O)(=O)O)c5cc(S(=O)(=O)O)cc(S(=O)(=O)O)c45)ccc3C)c2)c1 | inactive
Fc1cccc(-c2csc(COc3ccccc3Cl)n2)c1 | inactive
COc1ccc(NC(=O)N(C)C[C@H]2Oc3c(NC(=O)C4CCOCC4)cccc3C(=O)N([C@H](C)CO)C[C@H]2C)cc1 | inactive
O=C(C[C@H]1CC[C@@H]2[C@H](COC[C@H](O)CN2S(=O)(=O)c2cccc(F)c2)O1)NCCCN1CCOCC1 | inactive
O=C(C[C@H]1CC[C@H]2[C@@H](COC[C@H](O)CN2S(=O)(=O)c2ccccc2)O1)NCCN1CCCCC1 | inactive
C[C@@H]1CCCCO[C@@H](CN(C)Cc2ccc(C(F)(F)F)cc2)[C@@H](C)CN([C@@H](C)CO)C(=O)c2cc(NC(=O)Nc3ccc(C(F)(F)F)cc3)ccc2O1 | active
C[C@@H]1CN([C@H](C)CO)C(=O)Cc2cc(NS(=O)(=O)c3ccc(F)cc3)ccc2O[C@@H]1CN(C)Cc1ccncc1 | inactive
CCS(=O)(=O)N1C[C@]2(CCN(CC2)C(=O)NC2CCCC2)c2c(n(c3cc(ccc23)OC)C)[C@@H]1CO | inactive

Compound | cytotoxicity call
CC(C)(Sc1cc(C(C)(C)C)c(O)c(C(C)(C)C)c1)Sc1cc(C(C)(C)C)c(O)c(C(C)(C)C)c1 [listing 1 of 2 here] | inactive
COCCNC(=O)C[C@H]1CC[C@@H]2[C@@H](COc3ccc(NS(=O)(=O)c4ccc(Cl)cc4)cc3C(=O)N2C)O1 | inactive
Cc1ccccc1-c1ccc2c(c1)O[C@@H](CN(C)C(=O)Nc1ccc(C(F)(F)F)cc1)[C@@H](C)CN([C@@H](C)CO)S2(=O)=O | active
C[C@H](CO)N1C[C@H](C)[C@@H](CN(C)Cc2ccc(Oc3ccccc3)cc2)Oc2ccc(NC(=O)Nc3ccc(F)cc3)cc2CC1=O | inactive
Nc1ccccc1C(=O)N1CCOCC1 | inactive
CCNC(=S)N1CCC[C@H](C(N)=O)C1 | inactive
Cc1ccc(S(=O)(=O)Nc2ccc3c(c2)CC(=O)N([C@@H](C)CO)C[C@@H](C)[C@H](CN(C)C(=O)Nc2ccc(C(F)(F)F)cc2)O3)cc1 | inactive
COc1ccc(NC(=O)Nc2ccc3c(c2)C(=O)N([C@H](C)CO)C[C@@H](C)[C@H](CN(C)S(=O)(=O)c2ccc(Cl)cc2)OCCCC[C@H](C)O3)cc1 | inactive
C[C@H]1CN([C@@H](C)CO)C(=O)Cc2cc(NC(=O)Cc3ccccc3)ccc2O[C@@H]1CN(C)C(=O)Nc1cccc2ccccc12 | inactive
O=C(NC1(c2ccccc2)CC1)c1c(CN2CCC(N3CCCCC3)CC2)c(-c2cccc(C(F)(F)F)c2)nc2cc(Br)ccc12 | active
N#C[C@H]1N[C@@H](CO)[C@@H]1c1ccccc1 | inactive
CC(=O)/C(C)=N/O | inactive
C[C@@H]1CCCCO[C@H](CN(C)S(=O)(=O)c2cccs2)[C@H](C)CN([C@@H](C)CO)C(=O)c2cc(NC(=O)Nc3ccccc3)ccc2O1 | inactive
Cc1noc(C)c1S(=O)(=O)Nc1ccc2c(c1)CC(=O)N([C@@H](C)CO)C[C@@H](C)[C@H](CN(C)S(=O)(=O)c1ccccc1)O2 | inactive
Cc1noc(C)c1NC(=O)Nc1ccc2c(c1)C(=O)N([C@H](C)CO)C[C@H](C)[C@H](CN(C)Cc1ccc(C(F)(F)F)cc1)OCCCC[C@H](C)O2 | inactive
Cc1ccc(S(=O)(=O)Nc2ccc3c(c2)C(=O)N([C@@H](C)CO)C[C@H](C)[C@@H](CN(C)Cc2ccc(C(F)(F)F)cc2)O3)cc1 | inactive
C/C1=C2/[N]([Co+][OH])[C@H]([C@H](CC(N)=O)[C@@]2(C)CCC(=O)NC[C@@H](C)OP(=O)(O)O[C@H]2[C@@H](O)[C@@H](n3cnc4cc(C)c(C)cc43)O[C@@H]2CO)[C@]2(C)N=C(/C(C)=C3N=C(/C=C4N=C1[C@@H](CCC(N)=O)C/4(C)C)[C@@H](CCC(N)=O)[C@]\3(C)CC(N)=O)[C@@H](CCC(N)=O)[C@]2(C)CC(N)=O | active
COc1ccc(S(=O)(=O)Nc2ccc3c(c2)C(=O)N([C@@H](C)CO)C[C@H](C)[C@H](CN(C)Cc2ccc(Cl)c(Cl)c2)OCCCC[C@@H](C)O3)cc1 | active
c1ccc(C2C3=C(CCCC3)SC3=C2CCCC3)cc1 | inactive
Cc1ccc(S(=O)(=O)N(C)C[C@@H]2Oc3c(NC(=O)c4ccncc4)cccc3C(=O)N([C@H](C)CO)C[C@@H]2C)cc1 | inactive
C[C@@H]1CN([C@@H](C)CO)C(=O)c2cc(NC(=O)Nc3ccc4c(c3)OCO4)ccc2O[C@@H]1CN(C)C(=O)Nc1cccc2ccccc12 | active
COc1ccc(S(=O)(=O)Nc2ccc3c(c2)C(=O)N([C@H](C)CO)C[C@@H](C)[C@@H](CN(C)Cc2ccc(-c4ccccc4)cc2)O3)cc1 | active
